# Measured values from the supplement of paper PMC10338343.
# ± gives the standard deviation.
# Key:
# [1] = tested on: MILI (PIWIL2) piRISC loaded with L1MC piRNA (26 nt); assay: pre-steady-state target cleavage rate (min^-1); guide: L1MC piRNA 5'p-UAACUAAAUACUAUGCAAGCUGUAGG; higher = faster piRNA-guided slicing of the target
# In short: (§1)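 The method was Cleave-'n-Seq, in which uncleaved targets from a transcribed, DNA-blocked target RNA library were sequenced after exposure to active affinity-purified piRISC carrying one synthetic guide, with or without GTSF1 partner protein. Reactions contained 0.1 nM library, 1 nM piRISC and, where present, 500 nM GTSF1 in HEPES–potassium acetate buffer at 33 °C for 0–8 or 0–960 min. Reads were normalised to depth and to weakly complementary targets, three trials were pooled, and k3 was capped at 0.0001 min^-1. The pre-steady-state cleavage rate came from a burst-and-steady-state fit.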
# [2] = tested on: EfPiwi piRISC loaded with L1MC piRNA (26 nt); assay: pre-steady-state target cleavage rate (min^-1); auxiliary factor: 500 nM Ephydatia muelleri Gtsf1; guide: L1MC piRNA 5'p-UAACUAAAUACUAUGCAAGCUGUAGG; MIWI and MILI are mouse PIWI proteins and EfPiwi is from a freshwater sponge; tags in brackets are library labels; higher = faster piRNA-guided slicing of the target
# In short: as §1
# [3] = auxiliary factor: 500 nM mouse GTSF1
# [4] = auxiliary factor: none (no GTSF1)
Sequence,"pre-steady-state target cleavage rate [1, 3]","pre-steady-state target cleavage rate [1, 4]",pre-steady-state target cleavage rate [2]
UCCUGGAAGAGCUUGCAUAGUAUUUAGUUA,0.223 ± 0.014,0.0115 ± 0.0029,0.0725 ± 0.016
UCCUGCUACAGCUUCAUAGUAUUUAGUUA,0.231 ± 0.019,0.00508 ± 0.0025,0.00994 ± 0.0031
UCCUGGAUGAGCUUUGCAUAGUAUUUAGUUA,0.181 ± 0.013,0.0103 ± 0.0021,0.0107 ± 0.0037
UCCUGGAACAGCAUUGCAUAGUAUUUAGUUA,0.233 ± 0.024,0.00862 ± 0.0022,0.015 ± 0.0044
UCCUGGAUCAGCUGGCAUAGUAUUUAGUUA,0.253 ± 0.023,0.00736 ± 0.0024,0.0104 ± 0.0026
UCCUCCUACAGCUUGCAGAGUAUUUAGUUA,0.218 ± 0.021,0.00823 ± 0.0022,0.0095 ± 0.0025
UCCUGGAACAGCUGUGCAUAGUAUUUAGUUA,0.206 ± 0.015,0.00954 ± 0.0024,0.00999 ± 0.0023
UCCUGGAUGUCGUUGCAUAGUACUUAGUUA,0.0399 ± 0.011,0.00463 ± 0.0029,0.00365 ± 0.0035
UCCUGGAUGUCCUCUGCAUAGUAUUUAGUUA,0.0405 ± 0.0082,0.00562 ± 0.0033,0.00412 ± 0.003
UCCUGGAUGUGCUGCAUAGUAUUUAGUUA,0.0672 ± 0.009,0.00895 ± 0.0024,0.00571 ± 0.0034
UCCUGGUACAGUUGCAUAGUAUUUAGUUA,0.227 ± 0.023,0.0115 ± 0.003,0.0124 ± 0.0051
UCCUGGAACAGCUUGCAUAGUACUUAGUUA,0.243 ± 0.018,0.0101 ± 0.0024,0.0218 ± 0.0069
UCCUGCUACAGCUUGCACAGUAUUUAGUUA,0.157 ± 0.015,0.00803 ± 0.0023,0.0133 ± 0.0041
UCCUGGAUGUCGUAUGCAUAGUAUUUAGUUA,0.0833 ± 0.012,0.00487 ± 0.0028,0.00476 ± 0.0027
UCCUGGUAGUCCUUGCAUAGUAUUUAGUAA,0.113 ± 0.025,0.00362 ± 0.003,0.00627 ± 0.0035
UCCUGGAUGUGCUAUGCAUAGUAUUUAGUUA,0.141 ± 0.018,0.0069 ± 0.0024,0.0103 ± 0.0036
UCCUGCUACAGCUUGCAUAGUUAUUAGUUA,0.0372 ± 0.013,0.00337 ± 0.002,0.00354 ± 0.0022
UCCUGGAUGAGCUUGCAUAGUAUUUACGUUA,0.189 ± 0.031,0.00682 ± 0.0032,0.00466 ± 0.0026
UCCUGGAUGAGCUUGCAUAGUAUUUUAGUUA,0.163 ± 0.019,0.00807 ± 0.0028,0.00631 ± 0.0035
UCCUGGUACAGCUUGCAUAGUCUUUAGUUA,0.152 ± 0.025,0.00831 ± 0.003,0.00738 ± 0.0024
UCCUGGUACAGCUAGCAUAGUAUUAAGUUA,0.198 ± 0.032,0.00537 ± 0.0026,0.00476 ± 0.0024
UCCUCCUACAGCUUGCCAUAGUAUUUAGUUA,0.173 ± 0.026,0.00264 ± 0.0026,0.00595 ± 0.0024
UCCUGGUACAGCUUGCAUAGUAUUUAGAUUA,0.131 ± 0.04,0.00728 ± 0.0036,0.00491 ± 0.0025
UCCUCCUACAGCUUGCAUAGUAUUUAGUCA,0.303 ± 0.025,0.00856 ± 0.0028,0.00693 ± 0.003
UCCUGGUUACAGCUUGCAUAGUAUUUAGUUA,0.256 ± 0.025,0.03 ± 0.0078,0.0881 ± 0.021
UCCUCCUACAGCUUGCAUAGUAAUUAGUUA,0.275 ± 0.022,0.00666 ± 0.0023,0.0117 ± 0.0045
UCCUGGUACAGCUUGCAUAGUAUUUAGUA,0.226 ± 0.031,0.00521 ± 0.003,0.00657 ± 0.0033
UCCUGGAUCAGCUGCAUAGUAUUUAGUUA,0.25 ± 0.015,0.00821 ± 0.0027,0.0152 ± 0.0053
UCCUGGAAGUCCUUGCAUAGUAUUUAGUUA,0.159 ± 0.018,0.00649 ± 0.0018,0.0092 ± 0.0031
